The values that follow come from PubChem BioAssay (Tox21).

The nature of experiment [1]: qHTS assay to test for compound auto fluorescence at 535 nm (green) in HEK293 cells (AID 720680).
Experiment [2] in a line: qHTS assay to test for compound auto fluorescence at 535 nm (green) in HEK293 cell free culture (AID 720682). Put shortly:
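Compounds were pin-transferred into cell-free DMEM with 10% FBS, and green fluorescence was read at excitation 485 nm and emission 535 nm. Intensities were expressed as fluorescein-equivalent values.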

Experiment [3] in a line: qHTS assay to test for compound auto fluorescence at 590 nm (red) in HEK293 cell free culture (AID 720683). Summed up:
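Cell-free wells of DMEM with 10% FBS received compound, and intrinsic fluorescence was read at excitation/emission 540/590 nm. Values expressed as equivalence to Rose Bengal sodium.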

Experiment [4] can be described thus: qHTS assay to test for compound auto fluorescence at 590 nm (red) in HepG2 cell free culture (AID 720684). Summed up: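 Compounds are added to culture medium (MEM, 10% FBS) lacking cells, then fluorescence is read at excitation 540 nm, emission 590 nm, with Rose Bengal sodium as the equivalency standard.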
The nature of experiment [5]: qHTS assay to test for compound auto fluorescence at 460 nm (blue) in HepG2 cell free culture (AID 720685). Summed up:
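Compound (23 nL) or DMSO pinned into cell-free MEM with 10% FBS; blue fluorescence read at 405/460 nm excitation/emission, expressed as auto-fluorescence equivalency to triamterene.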

Experiment [6] can be described thus: qHTS assay to test for compound auto fluorescence at 535 nm (green) in HepG2 cell free culture (AID 720686).
A short description of experiment [7]: qHTS assay to test for compound auto fluorescence at 460 nm (blue) in HepG2 cells (AID 720687). Summed up:
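HepG2 cells in MEM with 10% FBS, attached overnight at 37 C, were exposed to compound or DMSO for 1 hr at 37 C, 5% CO2. Blue fluorescence was read at 405/460 nm, with triamterene as reference fluorophore.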

In experiment [8] the target is Glucocorticoid receptor (Homo sapiens) (UniProt P04150). Description: qHTS assay to identify small molecule agonists of the glucocorticoid receptor (GR) signaling pathway (AID 720691; active = well fitted activation curve with a large enough effect in the signal ratio in the repeat runs, not every such curve was filed as active; the % refers to the signal ratio). Summed up: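 Fluorescence intensity from LiveBLAzer B/G FRET substrate (2 h, room temperature) reports beta-lactamase expression driven by the glucocorticoid response element in GR-bla HeLa cells after 18 h compound exposure at 37 C.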

The nature of experiment [9]: qHTS assay to identify small molecule antagonists of the glucocorticoid receptor (GR) signaling pathway - cell viability counter screen (AID 720693). Also: nearly all actives have a fitted effect of over 55% in size. Also: potency is read from the fitted curve at half-maximal effect.
A short description of experiment [10]: qHTS assay for identifying genotoxic compounds that show differential cytotoxicity against isogenic chicken DT40 cell lines with known DNA damage response pathways - Rev3 mutant cell line (AID 743014). Also: nearly all actives have a fitted effect of over 55% in size. Also: potency is read from the fitted curve at half-maximal effect.
A short description of experiment [11]: qHTS assay for identifying genotoxic compounds that show differential cytotoxicity against isogenic chicken DT40 cell lines with known DNA damage response pathways - Rad54/Ku70 mutant cell line (AID 743015). Also: nearly all actives have a fitted effect of over 60% in size. Also: potency is read from the fitted curve at half-maximal effect.
Experiment [12] can be described thus: qHTS assay to identify small molecule antagonists of the androgen receptor (AR) signaling pathway - cell viability counter screen (AID 743033; also: nearly all actives have a fitted effect of over 45% in size; also: potency is read from the fitted curve at half-maximal effect).
Experiment [13] can be described thus: qHTS assay to identify small molecule antagonists of the androgen receptor (AR) signaling pathway using the MDA cell line - cell viability counter screen (AID 743041; also: nearly all actives have a fitted effect of over 45% in size; also: potency is read from the fitted curve at half-maximal effect). Put shortly: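 Same-well cytotoxicity was assessed by CellTiter-Fluor in MDA-kb2 AR-luc cells after 16 h of compound treatment under R1881 agonism.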
Experiment [14] has as its target Glucocorticoid receptor (Homo sapiens) (UniProt P04150). Description: qHTS assay to identify small molecule antagonists of the glucocorticoid receptor (GR) signaling pathway (AID 720692; active = well fitted inhibition curve with a large enough effect in the signal ratio in the repeat runs, not every such curve was filed as active; the % refers to the signal ratio). Summed up: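 HeLa GR-bla cells; cmpd + dex 5 nM final, 18 h 37 C; LiveBLAzer B/G FRET substrate 2 h RT; fluorescence intensity read. Antagonist mode, qHTS.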
Experiment [15] can be described thus: qHTS assay for identifying genotoxic compounds that show differential cytotoxicity against isogenic chicken DT40 cell lines with known DNA damage response pathways - wild type cell line (AID 743012). Also: nearly all actives have a fitted effect of over 60% in size. Also: potency is read from the fitted curve at half-maximal effect. Put shortly:
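Wild type DT40, 300 cells/well, ~0.5 h settle at 37 C/5% CO2; compounds in DMSO added by pintool; 40 h at 37 C/5% CO2; CellTiter-Glo, 30 min RT; luminescence.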

Experiment [16] has as its target Androgen receptor (Homo sapiens) (UniProt P10275). As to the kind of experiment: qHTS assay to identify small molecule antagonists of the androgen receptor (AR) signaling pathway (AID 743035; active = well fitted inhibition curve with a large enough effect in the signal ratio in the repeat runs, not every such curve was filed as active; the % refers to the signal ratio). Summed up: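 Fluorescence from a beta-lactamase FRET substrate (LiveBLAzer B/G, 2 h, room temperature) measured inhibition of R1881-stimulated signaling in GeneBLAzer AR-UAS-bla HEK293 cells exposed to compound for 16 h at 37C.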

The target is the same in experiment [17]. Description: qHTS assay to identify small molecule agonists of the androgen receptor (AR) signaling pathway (AID 743036; active = well fitted activation curve with a large enough effect in the signal ratio in the repeat runs, with a control signal flat, not every such curve was filed as active; the % refers to the signal ratio). Put shortly: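 Activation was read as beta-lactamase FRET signal from LiveBLAzer B/G substrate, added for 2 h at room temperature. Before that, GeneBLAzer AR-UAS-bla GripTite (HEK293) cells had 16 h compound exposure at 37C.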
Experiment [18] has the same target. As to the kind of experiment: qHTS assay to identify small molecule agonists of the androgen receptor (AR) signaling pathway using the MDA cell line (AID 743040; also: nearly all actives have a fitted effect of over 20% in size). Put shortly: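 Human breast carcinoma MDA-kb2 reporter cells (MMTV-luc, AR/GR elements) were treated for 16 h at 37C in 0% CO2 following a 5 h settling period. Signal was quantified by ONE-Glo luminescence.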

Experiment [19] has the same target. As to the kind of experiment: qHTS assay to identify small molecule antagonists of the androgen receptor (AR) signaling pathway using the MDA cell line (AID 743042; also: nearly all actives have a fitted effect of over 55% in size). Put shortly:
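MDA-kb2 breast carcinoma cells carrying MMTV-luciferase (AR/GR responsive) were co-treated with compounds and the agonist R1881 for 16 h at 37C. Inhibition read as ONE-Glo luminescence; CellTiter-Fluor fluorescence measured in parallel for cytotoxicity.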

Results filed as inconclusive are left out. The source made the active and inactive calls. Unless noted, calls follow the shape of the dose curve; as a rule, active = well fitted curve in the direction sought with a large enough effect in the repeat runs; inconclusive = weak or mixed curves; inactive = no such curve, though single readings can be large; an effect the other way counts as inactive or inconclusive.

Chain of Glucocorticoid receptor (Homo sapiens) (P04150 whole entry, looked up): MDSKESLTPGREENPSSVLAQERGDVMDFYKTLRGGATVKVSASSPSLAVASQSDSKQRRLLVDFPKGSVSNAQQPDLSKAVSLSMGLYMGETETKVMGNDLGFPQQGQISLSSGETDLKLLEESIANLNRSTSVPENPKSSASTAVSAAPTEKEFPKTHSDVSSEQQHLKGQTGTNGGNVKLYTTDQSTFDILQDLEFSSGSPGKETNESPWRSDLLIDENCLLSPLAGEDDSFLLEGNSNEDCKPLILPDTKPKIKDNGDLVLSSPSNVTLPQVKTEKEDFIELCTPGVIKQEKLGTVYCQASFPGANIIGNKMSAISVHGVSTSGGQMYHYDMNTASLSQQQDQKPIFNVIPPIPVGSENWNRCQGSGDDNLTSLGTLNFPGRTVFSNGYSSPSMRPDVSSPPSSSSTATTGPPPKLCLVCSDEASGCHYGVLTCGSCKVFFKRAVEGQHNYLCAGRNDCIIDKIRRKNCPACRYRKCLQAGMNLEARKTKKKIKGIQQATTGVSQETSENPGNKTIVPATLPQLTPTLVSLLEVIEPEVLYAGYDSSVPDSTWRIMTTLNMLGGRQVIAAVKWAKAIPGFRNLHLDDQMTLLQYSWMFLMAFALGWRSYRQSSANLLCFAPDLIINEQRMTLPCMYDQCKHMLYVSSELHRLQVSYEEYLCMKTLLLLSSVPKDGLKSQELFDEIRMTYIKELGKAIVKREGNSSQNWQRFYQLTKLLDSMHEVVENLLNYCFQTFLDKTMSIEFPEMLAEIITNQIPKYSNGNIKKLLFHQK
Chain of Androgen receptor (Homo sapiens) (P10275 whole entry, looked up): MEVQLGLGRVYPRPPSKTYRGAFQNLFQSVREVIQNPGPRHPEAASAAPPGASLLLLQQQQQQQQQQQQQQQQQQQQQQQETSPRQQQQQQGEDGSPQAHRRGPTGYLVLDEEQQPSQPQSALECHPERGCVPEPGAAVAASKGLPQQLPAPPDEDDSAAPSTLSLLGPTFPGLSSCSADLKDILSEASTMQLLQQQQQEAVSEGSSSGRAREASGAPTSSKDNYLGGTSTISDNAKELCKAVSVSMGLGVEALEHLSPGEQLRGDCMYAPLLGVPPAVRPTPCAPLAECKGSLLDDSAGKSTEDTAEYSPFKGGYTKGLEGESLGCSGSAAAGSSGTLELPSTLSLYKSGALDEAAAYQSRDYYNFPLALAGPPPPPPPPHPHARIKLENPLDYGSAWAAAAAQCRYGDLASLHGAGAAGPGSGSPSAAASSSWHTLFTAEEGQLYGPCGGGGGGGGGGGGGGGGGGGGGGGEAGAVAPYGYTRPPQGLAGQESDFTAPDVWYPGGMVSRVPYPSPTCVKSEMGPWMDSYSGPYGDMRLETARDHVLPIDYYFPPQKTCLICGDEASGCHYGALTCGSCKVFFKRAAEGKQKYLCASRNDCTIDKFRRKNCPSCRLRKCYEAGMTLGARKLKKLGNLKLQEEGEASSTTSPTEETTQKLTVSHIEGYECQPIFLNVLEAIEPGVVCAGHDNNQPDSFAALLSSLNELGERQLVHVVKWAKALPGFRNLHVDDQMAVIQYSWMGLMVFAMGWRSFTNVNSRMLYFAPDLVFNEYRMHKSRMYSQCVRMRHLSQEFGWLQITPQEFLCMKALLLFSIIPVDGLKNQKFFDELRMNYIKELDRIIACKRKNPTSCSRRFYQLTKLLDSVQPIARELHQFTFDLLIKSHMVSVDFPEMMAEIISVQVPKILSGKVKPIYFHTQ

Regarding `C[N+](=O)[O-]`, the result in experiment [1], in [2], in experiment [3], in [4], in experiment [5] and in experiment [6] was inactive. For the same compound, the call in experiment [7] and in [8] was inactive. Further, the Potency entry in experiment [9], in [10], in [11], in experiment [12] and in experiment [13] was “inactive” each time.

Consider `CCC(C)(C)c1cc(-n2nc3ccccc3n2)c(O)c(C(C)(C)CC)c1`, for which the compound was called inactive in [1], in experiment [2], in experiment [3], in experiment [4], in [5] and in experiment [6]. In addition, the result in experiment [7], in experiment [8], in experiment [17] and in experiment [19] was inactive. In addition, the Potency entry in [14], in experiment [15], in experiment [10], in experiment [11], in experiment [12] and in experiment [16] was “inactive” each time. In addition, the Potency entry in experiment [18] and in experiment [13] was “inactive” each time.

Regarding `COc1cccc2c1cc([N+](=O)[O-])c1c(C(=O)O)cc3c(c12)OCO3`, the result in experiment [1], in [2], in [3], in [4], in experiment [5] and in [6] was inactive. Besides, the compound was called inactive in [7]. For the same compound, the Potency in experiment [9] was 12.3 µM (active); in [15], 0.77 µM (active); in [10] it was 0.137 µM (active); in experiment [11] it was 0.193 µM (active); in experiment [12], 12.3 µM (active); in [13], 34.4 µM (active).

For `CCc1cc2c(s1)-n1c(C)nnc1CN=C2c1ccccc1Cl`, the outcome in [1], in experiment [2], in experiment [3], in [4], in experiment [5] and in [6] was inactive. The outcome in experiment [7] and in experiment [8] was inactive. The Potency entry in experiment [9], in [10], in experiment [12] and in experiment [13] was “inactive” throughout.

As for `O=C1OC(c2ccc(O)c(S(=O)(=O)O)c2)(c2ccc(O)c(S(=O)(=O)O)c2)c2c(Br)c(Br)c(Br)c(Br)c21`, the outcome in experiment [1], in [2], in experiment [3], in experiment [4], in [5] and in [6] was inactive. Besides, the compound was called inactive in [7] and in experiment [8]. Further, the Potency result in experiment [9], in experiment [15], in [10], in experiment [11], in [12] and in [13] was “inactive” each time.

For the compound `COC(=O)C(C)Oc1ccc(Oc2ccc(Cl)cc2Cl)cc1` (configuration not stated), the outcome in experiment [1], in experiment [2], in experiment [3], in experiment [4], in [5] and in [6] was inactive. Also, in experiment [7], the result was inactive. Besides, the Potency result in [9] and in experiment [13] was “inactive” each time. Further, in experiment [11], the Potency is 68.6 µM (active).

Turning to `COc1cc(OC)nc(NC(=O)NS(=O)(=O)c2ncccc2C(=O)N(C)C)n1`, the outcome in experiment [1], in experiment [2], in experiment [3], in experiment [4], in experiment [5] and in experiment [6] was inactive. Also, the compound was called inactive in experiment [7] and in experiment [8]. In addition, the Potency result in experiment [15], in [10], in experiment [11], in [12] and in experiment [13] was “inactive” throughout.

On to `COc1cc(OC)nc(Sc2cccc(Cl)c2C(=O)O)n1`, for which the outcome in experiment [1], in experiment [2], in experiment [3], in experiment [4], in experiment [5] and in [6] was inactive. Moreover, in experiment [7], the outcome was inactive. For the same compound, the Potency entry in experiment [14], in experiment [9], in [15], in experiment [10], in [11] and in [12] was “inactive” in each case. The Potency result in [13] is “inactive”.

In the case of `CCCSP(=O)(OCC)Oc1ccc(Br)cc1Cl` (configuration not stated), the call in [1], in experiment [2], in experiment [3], in [4], in experiment [5] and in [6] was inactive. In addition, the compound was called inactive in experiment [7]. The Potency result in experiment [9], in [12] and in experiment [13] was “inactive” each time. Further, the Potency in experiment [10] is 33.3 µM (active); in experiment [11], 29.7 µM (active).

On to `COC(=O)C1=CCCN(C)C1`, for which the compound was called inactive in [1], in experiment [2], in experiment [3], in [4], in experiment [5] and in [6]. Moreover, the compound was classed as inactive in experiment [7]. Also, the Potency result in experiment [15], in experiment [11] and in [13] was “inactive” throughout.

In the case of `CCC(C)n1c(=O)[nH]c(C)c(Br)c1=O` (configuration not stated), the call in experiment [1], in experiment [2], in experiment [3], in [4], in experiment [5] and in experiment [6] was inactive. For the same compound, the compound was called inactive in experiment [7]. The Potency result in experiment [9], in experiment [15], in [11], in experiment [12] and in experiment [13] was “inactive” each time.

On to `O=NN1CCCCC1`, for which the compound was called inactive in experiment [1], in experiment [2], in experiment [3], in [4], in [5] and in [6]. The compound was classed as inactive in experiment [7], in experiment [17] and in experiment [19]. The Potency result in experiment [10], in experiment [11], in [12], in experiment [16], in [18] and in experiment [13] was “inactive” in each case.

`COC(=O)c1c(C(F)F)nc(C(F)(F)F)c(C2=NCCS2)c1CC(C)C`: the compound was called inactive in [1], in [2], in [3], in experiment [4], in [5] and in experiment [6]. Moreover, the compound was called inactive in [7], in [17] and in experiment [19]. Further, the Potency entry in experiment [9], in experiment [12], in experiment [16], in [18] and in [13] was “inactive” throughout. Also, the Potency in experiment [10] and in experiment [11] was 61.1 µM (active) in each case.
